Measured values reported in PubChem BioAssay (NCI).
Values joined by “and” are separate entries in the source; they are usually repeats but may differ in a detail not shown here. Equal entries are not always repeated. Compounds without any hit were thinned out: in the full panel of roughly 83,000, 20% have a hit.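 For each line, cells grew in 96-well plates with the test compound present at a single concentration for 48 hours.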 Some structures have more than one record in an assay (separate samples or runs), and their calls can disagree. Active and inactive are the calls of the source. Rule for the calls: active = growth percent below 10; inactive = the rest.

Tests used:
Assay in all cases: NCI-60 one-dose screen, 48 h (100 = growth as untreated, 0 = no growth, -100 = all killed)
[1] = tested on: T-47D breast
[2] = tested on: BT-549 breast
[3] = tested on: MDA-MB-435 melanoma
[4] = tested on: SW-620 colon
[5] = tested on: MCF7 breast
[6] = tested on: HCT-116 colon
[7] = tested on: HCC-2998 colon
[8] = tested on: KM12 colon

Measured: growth

CCCCCCCCCCCCCCCc1cc(O)ccc1N
inactive: [3]; 10 µM unless noted 99.4% and 87.2% | [4]; 10 µM unless noted 114% and 108% | [5]; 10 µM unless noted 72.2% and 35.3% | [6]; 10 µM unless noted 94.4% and 91.4% | [7]; 10 µM unless noted 96.4% and 101% | [8]; 10 µM unless noted 64.2% and 72%
-36.3% (active) and 12.7% (inactive): [2]; 10 µM unless noted
active: [1]; 10 µM unless noted -5.74% and -86.4%

O=C1OC2(c3ccccc31)c1ccc(O)c(O)c1Oc1c2ccc(O)c1O
inactive: [1]; 10 µM unless noted 106% and 99.5% | [2]; 10 µM unless noted 118% | [3]; 10 µM unless noted 112% and 130% | [4]; 10 µM unless noted 105% and 113% | [5]; 10 µM unless noted 109% and 105% | [6]; 10 µM unless noted 110% and 102% | [7]; 10 µM unless noted 104% and 109% | [8]; 10 µM unless noted 104% and 113%

CN1C(=O)C(N=Nc2ccc([N+](=O)[O-])cc2)SC1=S (centres undefined)
active: [7]; 10 µM unless noted -0.382%
inactive: [1]; 10 µM unless noted 50.9% and 57.2% | [2]; 10 µM unless noted 71% and 67.8% | [3]; 10 µM unless noted 75.8% and 85.4% | [4]; 10 µM unless noted 49% and 60.3% | [5]; 10 µM unless noted 82.4% and 68.8% | [6]; 10 µM unless noted 61.7% and 70.5% | [8]; 10 µM unless noted 48.2% and 52.8%

CNC(=O)c1cc(Oc2ccc(NC(=O)Nc3ccc(Cl)c(C(F)(F)F)c3)cc2)ccn1
active: [1]; 10 µM unless noted -8.57% and 7.49% | [3]; 10 µM unless noted -27.3% and -35.2% | [5]; 10 µM unless noted 2.9% and 3.7% | [6]; 10 µM unless noted 0.741% and 9.24% | [7]; 10 µM unless noted -25.4% | [8]; 10 µM unless noted 2.65% and -14.7%
13.5% (inactive) and 5.39% (active): [4]; 10 µM unless noted
-1.7% (active) and 24.4% (inactive): [2]; 10 µM unless noted

CC#C[C@]1(O)CC[C@H]2[C@@H]3CCC4=CC(=O)CCC4=C3[C@@H](c3ccc4c(c3)OCO4)C[C@@]21C
inactive: [1]; 10 µM 45% | [2]; 10 µM 77.8% | [3]; 10 µM 94.7% | [4]; 10 µM 84.7% | [5]; 10 µM 82.2% | [6]; 10 µM 78.4% | [7]; 10 µM 94.4% | [8]; 10 µM 86.3%
active: [1]; 100 µM -16.5% | [2]; 100 µM -33.1% | [3]; 100 µM -35.6% | [4]; 100 µM 4.2% | [5]; 100 µM -4.09% | [6]; 100 µM -78.5% | [7]; 100 µM -22.7% | [8]; 100 µM -42.3%

CN(C)c1ccc2nc3ccc(N)cc3[n+](-c3ccccc3)c2c1
20.8% (inactive) and -13.9% (active): [4]; 10 µM unless noted
active: [1]; 10 µM unless noted -15.1% and 0.414% | [3]; 10 µM unless noted 4.97% and -49.2% | [5]; 10 µM unless noted 3.88% and -17.2% | [6]; 10 µM unless noted 9.48% and 5.93%
inactive: [2]; 10 µM unless noted 27.5% | [7]; 10 µM unless noted 14.6% and 51.9% | [8]; 10 µM unless noted 15.7% and 24.2%

CNC(=O)c1cccc(-c2ccc3c(N4CCOC[C@@H]4C)nc(N4CCOC[C@@H]4C)nc3n2)c1
18.6% (inactive) and 4% (active): [7]; 10 µM unless noted
active: [1]; 10 µM unless noted -24.4% and -34.1% | [2]; 10 µM unless noted -7.8% and -13.9% | [3]; 10 µM unless noted 2.05% and -13.4% | [5]; 10 µM unless noted 5.66% and 4.27%
inactive: [6]; 10 µM unless noted 27.7% and 15.4% | [8]; 10 µM unless noted 11.7% and 13.2%
11.4% (inactive) and 5.84% (active): [4]; 10 µM unless noted

Cc1cccc(/C=C\C(=O)c2ccc(Cl)cc2)c1
inactive: [1]; 10 µM unless noted 93.8% and 91.9% | [2]; 10 µM unless noted 82.9% | [3]; 10 µM unless noted 95.6% and 84.4% | [4]; 10 µM unless noted 89.3% and 69% | [5]; 10 µM unless noted 51.5% and 73.7% | [6]; 10 µM unless noted 52.5% and 62.3% | [7]; 10 µM unless noted 95% and 98.2% | [8]; 10 µM unless noted 96.3% and 95.1%

N/C(=N\N=C\c1ccc2c(c1)OCO2)N/N=C\c1ccc2c(c1)OCO2
inactive: [1]; 10 µM unless noted 112% and 107% | [2]; 10 µM unless noted 95.6% and 67.7% | [3]; 10 µM unless noted 81.2% and 65.5% | [4]; 10 µM unless noted 101% and 75.2% | [5]; 10 µM unless noted 94% and 56% | [6]; 10 µM unless noted 97.6% and 48.8% | [7]; 10 µM unless noted 103% and 86.1% | [8]; 10 µM unless noted 93.5% and 70.3%

COc1ccccc1NC(=O)OCC#CCOC(=O)Nc1ccccc1OC
inactive: [1]; 10 µM unless noted 96.7% and 89.2% | [2]; 10 µM unless noted 91% | [3]; 10 µM unless noted 95.2% and 75.5% | [4]; 10 µM unless noted 102% and 90.2% | [5]; 10 µM unless noted 107% and 91.8% | [6]; 10 µM unless noted 99.9% and 87.4% | [7]; 10 µM unless noted 103% and 104% | [8]; 10 µM unless noted 108% and 91.2%

Clc1ccc(SSc2ccc(Cl)cc2)cc1
89% (inactive) and 9.06% (active): [2]; 10 µM unless noted
inactive: [1]; 10 µM unless noted 96.2% and 103% | [3]; 10 µM unless noted 94% and 100% | [4]; 10 µM unless noted 97.3% and 88.8% | [5]; 10 µM unless noted 102% and 75.1% | [6]; 10 µM unless noted 95.9% and 71% | [7]; 10 µM unless noted 96.8% and 98% | [8]; 10 µM unless noted 107%

Nc1ccccc1SC1CC(=O)N(c2cccc3ccccc23)C1=O (centres undefined)
inactive: [1]; 10 µM unless noted 90.4% | [2]; 10 µM unless noted 102% | [3]; 10 µM unless noted 88.7% | [4]; 10 µM unless noted 94.4% | [5]; 10 µM unless noted 88.2% | [6]; 10 µM unless noted 89.4% | [7]; 10 µM unless noted 100% | [8]; 10 µM unless noted 101%

NCCSC(C[N+](=O)[O-])c1ccccc1Cl (centres undefined)
active: [3]; 10 µM unless noted -24.7% | [4]; 10 µM unless noted -51.3% | [5]; 10 µM unless noted -19.1% | [6]; 10 µM unless noted -83.9% | [7]; 10 µM unless noted -77.8% | [8]; 10 µM unless noted -55.6%
inactive: [1]; 10 µM unless noted 87.5% | [2]; 10 µM unless noted 81.1%

CC(O)Cn1cnc2c1c(=O)n(C)c(=O)n2C (centres undefined)
inactive: [1]; 10 µM unless noted 85.8% | [2]; 10 µM unless noted 83.5% | [3]; 10 µM unless noted 109% | [4]; 10 µM unless noted 113% | [5]; 10 µM unless noted 92.8% | [6]; 10 µM unless noted 102% | [7]; 10 µM unless noted 106% | [8]; 10 µM unless noted 104%

COC(=O)[C@H]1CCCN1C(=O)C1CCCN1C(=O)[C@@H](Cc1ccccc1)NC(=S)Nc1cc(C(F)(F)F)cc(C(F)(F)F)c1 (some centres undefined)
inactive: [1]; 10 µM unless noted 105% and 69.1% | [2]; 10 µM unless noted 112% and 96.8% | [3]; 10 µM unless noted 100% and 89.7% | [4]; 10 µM unless noted 104% and 89% | [5]; 10 µM unless noted 99.2% and 86.3% | [6]; 10 µM unless noted 112% and 65.5% | [7]; 10 µM unless noted 108% and 112% | [8]; 10 µM unless noted 111% and 96.5%

O=C1OC(Oc2ccc(Br)cc2)(c2ccccc2)c2ccccc21 (centres undefined)
inactive: [1]; 10 µM unless noted 73.6% and 76.6% | [2]; 10 µM unless noted 88.4% and 120% | [3]; 10 µM unless noted 102% and 79.5% | [4]; 10 µM unless noted 78.6% and 66.5% | [5]; 10 µM unless noted 89% and 101% | [6]; 10 µM unless noted 65.6% and 54.6% | [7]; 10 µM unless noted 102% and 87.3% | [8]; 10 µM unless noted 87.7% and 76.3%

CCN(CC)CCNc1ccc(C)c2sc3ccccc3c(=O)c12 (tested in a mixture with another compound)
12.2% (inactive) and 5.61% (active): [5]; 10 µM unless noted
inactive: [1]; 10 µM unless noted 41% and 31.5% | [2]; 10 µM unless noted 46.4% and 79.4% | [3]; 10 µM unless noted 23.9% and 28.2% | [4]; 10 µM unless noted 24% and 20.5% | [6]; 10 µM unless noted 19.4% and 19.9% | [7]; 10 µM unless noted 24.6% and 20.5% | [8]; 10 µM unless noted 32.9% and 23.9%
